# Assay results as given in the supplement of paper PMC5499739.
# Over roughly 16,000 sequences, “Z-score” has its median near -0.37; the highest 2% begin near 3.1. The entries come from a sample that favours the highest values as a whole.
# Tested on: RBM10 RRM1-ZnF-RRM2 (GST-tagged construct)
# Experiment: RNAcompete 7-mer binding Z-score; higher = stronger binding preference
# Procedure, shortened: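 Bound RNA was identified by microarray hybridisation after GST-tagged RBM10 constructs (20 pmol) had been mixed with 1.5 nmol of a designed pool of 241 399 RNAs up to 41 nt, transcribed from microarray-derived DNA templates. Binding ran for 30 min at 4°C in 1 ml Hepes pH 7.8 buffer with KCl, NaCl, glycerol, DTT, BSA and glutathione Sepharose beads, with four 2-min washes at 4°C afterwards. For every heptamer motif, a one-sided Z-score for enrichment was computed across the probes that contained it.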
row,Sequence,RNAcompete 7-mer binding Z-score
1,CUGCCAG,-0.606
2,GGGUGAA,3.66
3,GGACGGG,4.18
4,CAUAGGA,0.756
5,ACACCCU,-0.941
6,AGGGGUC,1.76
7,GCACUAG,-0.0161
8,CUUUAGG,-0.369
9,CGGGGUA,3.42
10,CGCACGG,-0.0124
11,AUAGGGU,4.33
12,GAGGAUG,2.57
13,AGCUUCG,-0.795
14,UUGGGCG,2.45
15,GCGUGGA,2.22
16,CUAGACA,-0.621
17,GGCCGGU,0.279
18,CGAACGG,1.41
19,CUUCUGC,-0.959
20,GGGAGCG,3.23
21,CCGCUAC,-0.868
22,UGAUAUA,-0.366

row,Sequence,RNAcompete 7-mer binding Z-score
1,CCUACGG,-0.446
2,AAAGGCU,0.796
3,UACACAU,-0.5
4,GGGGUGC,2.58
5,AGAGGGG,1.94
6,GCCUAUU,-0.901
7,UGUGGAG,2.47
8,UGAAGGG,3.56
9,CGGGAAU,1.31
10,CAAGGAU,1.42
11,AGGGAAG,4.36
12,AGAAGAG,1.61
13,UGAGGUA,1.87
14,AUGACCC,-0.57
15,AUAAGAA,0.177
16,GGCCAUG,0.181
17,CUUGGGG,1.13
18,CUAGGGG,1.97
19,ACCCAGC,-0.785
20,ACGGGGC,2.37
21,CUCCGUC,-0.894
22,UUGCGGU,-0.0161

row,Sequence,RNAcompete 7-mer binding Z-score
1,GUGGGCA,3.48
2,CGCAUUC,-0.723
3,GUUAACU,-0.398
4,GGGCGAA,2.68
5,AUAUAAU,-0.366
6,AGAGGUG,2.05
7,GUAGGGA,4.26
8,GGGGAUA,3.16
9,CGGCGGG,1.97
10,UCUUGCG,-0.664
11,CGGGGGU,3.06
12,AGUGGGC,2.96
13,AAGUUAC,-0.289
14,AUGGGGU,3.91
15,AGAAUGA,0.275
16,UGAAAGG,2.76
17,GGAGGAA,3.08
18,GUGUAAG,1.28
19,CGAGCGU,0.166
20,GUCGUCU,-0.417
21,AAGGGCC,1.53
22,UCAACCC,-0.752

row,Sequence,RNAcompete 7-mer binding Z-score
1,CCGGGGA,1.12
2,AGGUAGC,0.862
3,AAGCUCA,-0.635
4,CUUUACG,-0.81
5,CAAUGGA,1.4
6,CAGGGAA,3.07
7,GGUUUGU,0.811
8,GCAUCGA,-0.22
9,AGGGGAA,3.56
10,CAAAGGU,1.62
11,GGGUGGC,2.45
12,GGCCGUA,0.0786
13,GGAGGUG,3.64
14,UUGGUGG,2.09
15,UGGAUAG,2.3
16,AGUCCUC,-0.708
17,ACAUGGA,1.76
18,CGGGUGC,1.94
19,AACAGGG,3.73
20,GUAUUGA,-0.107
21,GGGGGUU,3.29
22,CGAACGC,-0.256

row,Sequence,RNAcompete 7-mer binding Z-score
1,AAGUUUU,-0.329
2,GUCGAGG,1.9
3,UUGAGGA,1.04
4,GAUCGCG,-0.0925
5,CAAGGGU,2.85
6,GGGGUAG,4.58
7,GUGAGGC,1.86
8,AGGGGUU,2.42
9,UAGGGGG,3.4
10,UCGGGUG,1.96
11,GGGGUAU,2.98
12,GCGGUGA,1.39
13,GGAGGGA,3.6
14,GUGGUGC,1.68
15,UCGGAAC,0.0532
16,AGUCUGU,-0.482
17,AUAGGGA,2.9
18,ACUGCCC,-0.439
19,GGUAUGG,4.03
20,UGAUUGA,0.00216
21,UUCCCUG,-0.737
22,GAUAUUG,0.283
